PubChem BioAssay AID651812 (National Center for Advancing Translational Sciences (NCATS), 2012)
Among all 2,100 compounds or so, about 650 (31%) were called active. Roughly 16% stayed inconclusive and do not appear here. The call rests on the fitted dose curve; in most records, active means well fitted inhibition curve with a large enough effect; inconclusive means small, poorly fitted or top-dose-only effect; inactive means flat fitted curve, though single readings scatter. The list shows a part of the results.

Assay: qHTS for inhibitors of Vif-A3G interactions: Cherry picks; further: nearly all actives have a fitted effect of over 80% in size; on activity, negative = fluorescence increase: % of control where 0% means no effect
Details: HeLa A3G-eYFP + Vif (tagged APOBEC3G with the HIV-1 protein that degrades it), 24 h; Potency: eYFP fluorescence increase; series mostly up to 36.9 µM; activity, negative = fluorescence increase: at the top concentration
Method in brief: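 HeLa cells stably expressing A3G-eYFP and Vif, cultured overnight then exposed to compounds at several concentrations for 24 hours at 37 C, 5% CO2; cellular yellow fluorescence (488 nm ex, 500-530 nm em) imaged on Acumen, MG132 positive control.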
Potency means the concentration at half of the fitted maximal effect.

activity, negative = fluorescence increase, inactive:
COc1cc2c(c(OC)c1OC)-c1ccc(N(C)CC(OC)OC)c(=O)cc1[C@@H](NC(C)=O)CC2 -15.4%, Cc1cc(C)nc(Nc2nc(C(N)Cc3ccccc3)cs2)n1 (stereo not given) -0.643%, CC(C)CCNC(=O)c1ccc2c(c1)NC(=O)C(CS(=O)(=O)Cc1cccc(Br)c1)N2 (stereo not given) 4.76% [at 46.1 µM], N#CC1=C(N)Oc2cc(N)ccc2C1c1cccc(Br)c1 (stereo not given) -12.2%, N#C/C(=C/c1ccc(-c2ccc([N+](=O)[O-])cc2)o1)C(=O)Nc1nc(-c2cccs2)cs1 -19.8% [at 46.1 µM], CCC(=C/c1sc2ccc3ccccc3c2[n+]1C)/C=C1\Sc2ccc3ccccc3c2N1C -6.59% [at 46.1 µM], CCCn1c(C2CCCN2c2nc(-c3cccc(Br)c3)cs2)nc2ccccc21 (stereo not given) 3.02% [at 46.1 µM], COc1ccc(OC)c(NC(=O)Cn2cnc3onc(-c4ccc(Cl)cc4)c3c2=O)c1 2.25% [at 46.1 µM], COc1ccc2ccccc2c1C1NC(=O)c2ccccc2N1 (stereo not given) -12.9%, CCCc1nc2c(C)cc(Br)cn2c1Cc1ccccc1 1.71%, CC(=O)c1cccc(-c2ccnc3c2CC(C(=O)NCC2CC2)O3)c1 (stereo not given) -3.12%, O=S(=O)([N-]c1nc2ccccc2nc1-[n+]1ccc(-c2ccncc2)cc1)c1ccccc1 -2.95% [at 46.1 µM], C=C1C(=O)O[C@H]2C1CC[C@@](C)(O)C13C=CC(C)(C21)C1(C3)C(=O)O[C@@H]2C3C(C)=CCC3[C@](C)(O)C[C@H](OC(C)=O)C21 (stereo not given in full) -9.27%, Cc1c(C(=O)OC2CCCCC2)[nH]c2c1C(=O)CC(c1ccccc1Cl)C2 (stereo not given) -1.35% [at 46.1 µM], CC(=O)c1c(C)oc2c1cc(NS(=O)(=O)c1ccc(Br)cc1)c1ccccc12 -5.41% [at 46.1 µM], CO/N=C/c1ccc(OC)c(Oc2nc(OC)cc(OC)n2)c1 -8.03%, Cc1ccc(/C=N/NC(=O)c2cc(-c3ccccc3)nc3ccccc23)o1 -9.54%, O=C(NC1C/C(=N/O)c2cc3c(cc21)OCO3)C(F)(F)F (stereo not given) 0.0478% [at 46.1 µM], CCC1CC=CC2C1C(=O)N(Cc1ccccc1)C2c1ccoc1 (stereo not given) -8.78% [at 46.1 µM], C/C(=N/NC(N)=S)c1ccc(Br)s1 4.29% [at 46.1 µM], COc1ccc(C(=O)c2cc([N+](=O)[O-])ccc2N2CCCC2)cc1 -0.081%, CCCN(C(=O)CSc1n[nH]c(-c2ccc(OC)cc2)n1)c1c(N)n(Cc2ccccc2)c(=O)[nH]c1=O -14.5% [at 46.1 µM], CC1(C(=O)NCc2ccccc2)Cc2c(-c3ccc(C(N)=O)cc3)ccnc2O1 (stereo not given) -2.29%, CN(CC(=O)Nc1ccc(Cl)c(C(F)(F)F)c1)C(=O)c1ccc(S(=O)(=O)N2CCOCC2)cc1 -0.993%, COc1cnc(-c2ccccn2)nc1Oc1ccc(F)cc1F 3.98% [at 46.1 µM], COC(=O)[C@@]1(Cc2ccccc2)[C@@H]2C(=CC(=O)[C@H]2CC(=O)C(=O)N(C)C)CN1C(=O)c1ccccc1 0.342%, Cc1ccc(F)c(S(=O)(=O)NC(=O)C2(C)CCN2C(=O)Cc2ccc(Cl)cc2Cl)c1 (stereo not given) 3.77%, CC(=O)Nc1ccc(S(=O)(=O)Nc2nc3ccccc3nc2Sc2nncn2C)cc1 -27.3% [at 46.1 µM], N#CC1=C2SCC(O)(c3ccccc3)N2C(=O)CC1c1ccccc1 (stereo not given) -17.3%, CCOC(=O)c1csc(NC(=O)c2cc(-c3ccccn3)nc3ccccc23)n1 -1.94%, O=C(Nc1nc2ccccc2s1)c1ccc([N+](=O)[O-])o1 -9.27%

Potency, active:
Cc1ccc2[nH]cc(/C=C/c3cc[n+](C)cc3)c2c1 4.44 µM, CN(C)c1ccc2ccc3cccc4ccc1c2c34 14.6 µM, O=C(O)c1cccc(-c2ccc(/C=N/Nc3ccc([N+](=O)[O-])cc3)o2)c1 18.4 µM, COc1cc(/C=C/c2ccnc3ccccc23)ccc1N(C)C 20.6 µM, CCOC(=O)CCc1ccc(NC(=O)/C=C/c2ccc([N+](=O)[O-])o2)cc1 23.1 µM, CCOC(=O)c1ccc(NC(=O)CSc2nc(-c3ccc(OC)cc3)cc(C(F)(F)F)c2C#N)cc1 20.6 µM, CCN1C(=O)/C(=C/c2ccc(N3CCCC3)cc2)NC1=S 10.3 µM, CCN(CC)c1ccc(/C=C/C(=O)c2ccc(Br)cc2)cc1 25.9 µM, Cc1ccc(Nc2nc(Cl)c(C=O)s2)cc1Cl 16.4 µM, O=C(O)c1ccccc1N/N=C/c1c(Sc2nnnn2-c2ccccc2)nc2ccccn2c1=O 3.53 µM, Cc1cccc2cc3c(N)c(C(=O)Nc4ccc(N5CCOCC5)cc4)sc3nc12 14 µM, CN1C(=O)/C(=C\c2ccc(N(C)C)cc2)OC1=S 4.98 µM, COc1ccc(/C=C/C=C2\NC(=S)NC2=O)cc1 6.51 µM, Cn1ncc(N=Cc2c(O)ccc3ccccc23)c1C(=O)Nc1cccc(Cl)c1 11.6 µM, O=C(C[n+]1cccc2cc(Cl)ccc21)c1ccc2ccccc2c1 23.1 µM, O=CNc1ccc2c3c(cccc13)-c1ccccc1-2 15.8 µM, CCN(CC)c1ccc2cc(-c3nnc(-c4cccc(Cl)c4)o3)c(=O)oc2c1 1.3 µM, COc1ccc2c(c1)c(/C=C/c1cc[n+](C)cc1)cn2C 1.98 µM, C=CCSc1nnc(C)c(/C=C/Nc2ccc(Cl)cc2)n1 20.6 µM
